Compounds with a hit are over-represented: about 12% of the library has one in this group of screens.
BAZ2B inh: BAZ2B (human) inhibition | Q9UIF8 | AlphaScreen BAZ2B-H3K14Ac peptide displacement | Potency, µM (series often up to 114 µM), hits mostly inhibitors | 360,000 tested, 4.4% active | AID 504333; note: nearly all actives have a fitted effect of over 60% in size
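AlphaScreen displacement: compounds (up to 110uM) incubated 30 min at room temperature with a preformed 50 nM BAZ2B/50 nM biotinylated H3K14Ac peptide complex in PBS pH 7.4 with Tween-20. Donor and acceptor beads at 10 ug/mL final added, 20 min light-protected before reading.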
PI5P4K alpha inh: inhibitors of human PI5P4K alpha; PI5P4Kalpha enzyme, ADP-Glo luminescence, 60 min; hits give low values; max response, %; 330,000 tested, 1.2% active; P48426; active = max response of -50% or lower; inconclusive = between -30% and -50%; inactive = -30% or higher; note: value at the top dose of about 77 µM
Target sequence (P48426 whole entry, looked up): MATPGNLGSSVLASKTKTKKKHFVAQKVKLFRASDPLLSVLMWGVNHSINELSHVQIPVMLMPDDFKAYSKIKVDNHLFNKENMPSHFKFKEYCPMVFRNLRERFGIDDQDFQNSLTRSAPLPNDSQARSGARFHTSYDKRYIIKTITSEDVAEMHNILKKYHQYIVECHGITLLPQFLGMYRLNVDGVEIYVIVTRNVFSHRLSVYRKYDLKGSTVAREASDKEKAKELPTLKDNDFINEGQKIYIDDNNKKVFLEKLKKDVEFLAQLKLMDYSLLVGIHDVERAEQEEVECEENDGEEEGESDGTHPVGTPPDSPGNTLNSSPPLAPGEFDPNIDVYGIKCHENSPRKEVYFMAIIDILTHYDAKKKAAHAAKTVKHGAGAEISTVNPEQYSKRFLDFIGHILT
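Reactions run in 0.038 M HEPES pH 7.4, 0.28 mM EGTA, 0.1% CHAPS and 5% DMSO, with PI5P4Kalpha, substrate, compound and 5 microM ATP final, one hour at room temperature. Readout is ADP-Glo luminescence.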
JMJD2A Tudor: JMJD2A Tudor domain (human) inhibition; Potency, µM (series often up to 114 µM), most hits filed as inhibitors; AID 504339; 390,000 tested, 4.4% active; AlphaScreen JMJD2A-Tudor / H3K4me3 peptide binding; O75164; note: nearly all actives have a fitted effect of over 50% in size
G9a block: blocks human histone lysine methyltransferase G9a | 350,000 tested, 8.8% active | AID 504332 | G9a H3K9 monomethylation, AlphaScreen, 2 h | Potency, µM (top dose mostly 102 µM), hits mostly inhibitors | Q96KQ7; note: nearly all actives have a fitted effect of over 75% in size
Target sequence (Q96KQ7 913-1193 limits assumed): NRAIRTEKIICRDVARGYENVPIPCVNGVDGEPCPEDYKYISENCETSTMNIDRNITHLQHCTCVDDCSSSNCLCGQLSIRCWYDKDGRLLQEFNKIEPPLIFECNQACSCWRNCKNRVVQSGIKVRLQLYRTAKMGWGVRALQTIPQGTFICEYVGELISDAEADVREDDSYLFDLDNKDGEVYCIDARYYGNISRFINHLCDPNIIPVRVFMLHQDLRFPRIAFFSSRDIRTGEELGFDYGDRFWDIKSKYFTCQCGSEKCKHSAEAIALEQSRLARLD
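Enzyme 20 nM + cpd, 15 min RT; add b-H3K9 pep 500 nM / SAM 20 uM; 2 h RT; anti-H3K9me1 Ab 0.5 ug/mL + SA donor / anti-rabbit acceptor beads 20 ug/mL each, 10 min; AlphaScreen read.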
HP1b binding inh: inhibitors of HP1-beta chromodomain binding to methylated histone tails | AlphaScreen HP1-beta / biotin-H3K9me3 peptide binding | Potency, µM (titrated, usually from 114 µM), usual class: inhibitors | AID 540317 | 390,000 tested, 0.56% active | P83916; note: nearly all actives have a fitted effect of over 70% in size
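Compound inhibition of the preformed complex between 50 nM HP1-beta and 50 nM biotinylated H3K9me3 peptide was read by AlphaScreen. Buffer was PBS pH 7.4 with 0.01% Tween-20. Incubations ran 30 min at room temperature, with 10 ug/mL donor/acceptor beads.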
PLK1 PBD block: inhibitors of human PLK1 polo-box domain binding. P53350. 360,000 tested, 2.8% active. AID 720504. Potency, µM, most hits filed as inhibitors. Plk1 PBD binding of FITC phosphopeptide, fluorescence polarization; note: series mostly up to about 57 µM; nearly all actives have a fitted effect of over 65% in size
Large screens that a line does not name were inactive; ! = not active in a repeat. Unless noted, calls come from the whole dose curve; as a rule, active = well fitted curve in the direction sought with a large enough effect; inconclusive = small, poorly fitted or top-dose-only effect, or another doubt; inactive = no such curve, though single readings can be large; an effect the other way counts as inactive or inconclusive.

COc1ccccc1N(CC(=O)Nc1ccc(Br)cc1F)S(=O)(=O)c1cccs1	none
CCOc1ccccc1CNC(=O)Cn1ccc2cc(S(=O)(=O)N3CCC(C)CC3)ccc21	none
CCOC(=O)C1CCN(C(=O)C2CCN(S(=O)(=O)c3cc(Cl)ccc3OCC)CC2)CC1	none (no result: G9a block)
CNC(=S)N/N=C/c1ccc(-c2cccc(C(=O)O)c2)o1	PI5P4K alpha inh inconclusive
C#CCOCCOCCOCCNc1nc(N2CCOCC2)nc(N2CCN(C(=O)[C@H](CCCCN)n3cc([C@@H](N)CO)nn3)CC2)n1	BAZ2B inh 50.1µM, JMJD2A Tudor 79.4µM
Cc1ccc(C2C(C#N)=C(N)Oc3c2sc2ccccc32)o1 (stereo not drawn)	BAZ2B inh inconclusive, G9a block 16µM (no result: PI5P4K alpha inh, JMJD2A Tudor, HP1b binding inh, PLK1 PBD block)
CCOC(=O)c1c(NC(=O)c2cc(-c3cccc(Cl)c3)on2)sc(C)c1C	G9a block 13µM (no result: PI5P4K alpha inh, PLK1 PBD block)
COc1ccc(CNC(=O)C2CCN(c3nc4ccccc4[nH]3)CC2)cc1OC	none (no result: PI5P4K alpha inh, PLK1 PBD block)
O=C(O)/C=C/C(=O)Nc1ccc2c(c1)C(=O)c1ccccc1C2=O	BAZ2B inh inconclusive, PI5P4K alpha inh -65, G9a block 45µM
NS(=O)(=O)c1ccc(CNC(=S)Nc2ccc(F)c(Cl)c2)cc1	none
Cc1ccc(CNCc2ccco2)cc1	BAZ2B inh 56µM, JMJD2A Tudor 28µM, G9a block 22µM
CC(C)CC(NC(N)=O)C(=O)OCC(=O)Nc1ccc(OC(F)F)cc1 (stereo not drawn)	JMJD2A Tudor 39.8µM, PLK1 PBD block 23.8µM
Cc1cccc(N(C)S(=O)(=O)c2c(C)[nH]c(C)c2C(=O)N2CCCC2)c1	JMJD2A Tudor inconclusive, PLK1 PBD block 23.8µM
O=S(=O)(NCc1ccco1)c1ccc2ccccc2c1	BAZ2B inh inconclusive
O=C(/C=C/c1ccco1)NCC1OCCc2ccccc21 (stereo not drawn)	BAZ2B inh 45µM, PI5P4K alpha inh -70, JMJD2A Tudor 50µM, HP1b binding inh 32µM, PLK1 PBD block inconclusive
CCOc1ccccc1C=C1SC(=S)N(CC)C1=O	JMJD2A Tudor inconclusive (no result: BAZ2B inh, G9a block)
Cc1ccc(SCC(=O)c2ccc(CC(=O)O)s2)cc1	BAZ2B inh 50µM, PI5P4K alpha inh inconclusive, JMJD2A Tudor inconclusive, PLK1 PBD block inconclusive (no result: G9a block)
CCCCOc1ccc(C(=O)CCN2CCOCC2)cc1	G9a block 22µM, PLK1 PBD block 24µM
CCNc1ncc2nc(-c3ccc(Cl)cc3)c(=O)n(-c3ccccc3)c2n1	none (no result: BAZ2B inh, PI5P4K alpha inh, JMJD2A Tudor, HP1b binding inh, PLK1 PBD block)
Nc1c(Br)cc(Br)c2c1C(=O)c1c(cccc1S(=O)(=O)O)C2=O	PI5P4K alpha inh -57, JMJD2A Tudor inconclusive, HP1b binding inh inconclusive (no result: BAZ2B inh, G9a block)
CCOc1ccccc1NC(=O)COC(=O)CNS(=O)(=O)c1ccc(C)cc1	none
OCCNc1nc(Nc2ccc(Br)cc2)nc2ccccc12	G9a block 50µM, PLK1 PBD block inconclusive
CCn1nnnc1SCC(=O)N1CCCc2ccccc21	JMJD2A Tudor inconclusive, PLK1 PBD block 26.7µM
O=C(N/N=C/c1ccccn1)C1CC1	BAZ2B inh inconclusive, JMJD2A Tudor 1.26µM, G9a block 3.55µM
C=CCn1c(SCC(=O)N2CCOCC2)nc2sc(C)c(C)c2c1=O	none
Cn1cccc1/C=N/N1CCN(Cc2ccccc2)CC1	BAZ2B inh 50.1µM, JMJD2A Tudor inconclusive, G9a block 25.1µM, HP1b binding inh inconclusive
O=C(Nc1cccc(Cl)c1N1CCOCC1)c1ccco1	none
CNc1nnc(-c2ccc(N(C)C)cc2)s1	G9a block 7.9µM (no result: PI5P4K alpha inh)
CC(=O)Nc1ccc(CN2CCCCCCC2)cc1	BAZ2B inh inconclusive, JMJD2A Tudor 3.2µM, HP1b binding inh inconclusive (no result: PI5P4K alpha inh)
CCOc1ccccc1NC(=O)COC(=O)CN(C)S(=O)(=O)c1ccc(C)cc1	JMJD2A Tudor 89.1µM, PLK1 PBD block 26.7µM
C=CCn1c(/N=C/c2ccc(OC)cc2)nc2ccccc21	none
CCC(CO)N=CC1=C(O)CC(C)(C)CC1=O (stereo not drawn)	G9a block 70.8µM
COc1cccc(NC(=O)C(=O)NCCc2csc(-c3ccc(C)cc3)n2)c1	none (no result: PI5P4K alpha inh, PLK1 PBD block)
N#C/C(=C\N1CCOCC1)c1ccccc1	none (no result: PI5P4K alpha inh)
CCSC1=C(C#N)C(c2ccc(C)o2)CC(=O)N1 (stereo not drawn)	none
O=c1/c(=C/c2ccccn2)sc2nc3ccccc3n12	JMJD2A Tudor inconclusive, G9a block 50µM
O=C(N/N=C\c1ccc(-c2ccccc2[N+](=O)[O-])o1)C1COc2cc3ccccc3cc2O1 (stereo not drawn)	BAZ2B inh inconclusive, JMJD2A Tudor inconclusive, G9a block inconclusive
Cc1csc2nc(COC(=O)c3ccc(NC(=O)C(C)C)cc3)cc(=O)n12	G9a block inconclusive (no result: PI5P4K alpha inh, PLK1 PBD block)
CC1CCN(CCCNC(=O)CN2C(=O)CSc3ccc(S(=O)(=O)N4CCC(C)CC4)cc32)CC1	JMJD2A Tudor 56.2µM!, HP1b binding inh inconclusive
Cc1nnsc1C(=O)Oc1ccc(Cl)cc1	G9a block 12.6µM (no result: PI5P4K alpha inh, PLK1 PBD block)
O=C(c1ccc(Cl)cc1)C1C2C(=O)N(c3ccccc3)C(=O)C2C2CCCN21 (stereo not drawn)	BAZ2B inh inconclusive, G9a block 8.91µM, PLK1 PBD block inconclusive
CN(CC(=O)Nc1ccccc1Cl)C(=O)COC(=O)c1ccc([N+](=O)[O-])s1	none (no result: BAZ2B inh, G9a block)
Cn1c2ccccc2c2cc(C(=O)OCC(=O)N3CC(=O)Nc4ccccc43)sc21	G9a block 50µM
COc1cc(OC)cc(-c2n[nH]c(=S)n2-c2ccc3c(c2)OCCO3)c1	JMJD2A Tudor 4.47µM, G9a block 3.55µM
O=C(C1CCC(Cn2c(=O)c3sccc3n(Cc3ccccc3)c2=O)CC1)N1CCOCC1 (stereo not drawn)	none (no result: PI5P4K alpha inh, PLK1 PBD block)
Oc1ccc(NC(=S)N=Nc2c(O)[nH]c3ccc(Br)cc23)cc1	BAZ2B inh 20µM, PI5P4K alpha inh inconclusive, JMJD2A Tudor 31.6µM, G9a block inconclusive, HP1b binding inh inconclusive
COc1ccc(OC)c(/C=C/c2nc3ccccc3c(=O)n2-c2ccc(F)c(Cl)c2)c1	none (no result: PI5P4K alpha inh, PLK1 PBD block)
COc1cc(OC)cc(C(=O)N[C@H](C(=O)Nc2cccc(S(=O)(=O)N3CCCC3)c2)C(C)C)c1	none
CCOc1ccc(N2CC(NS(=O)(=O)c3cccnc3)CC2=O)cc1 (stereo not drawn)	none
COc1ccc(-c2cc(C(=O)Nc3c(C)nn(Cc4ccc(F)cc4)c3C)no2)cc1OC	none (no result: PI5P4K alpha inh, PLK1 PBD block)
COc1cccc(/C=C2/SC(=S)N(CC(=O)NNC(=O)c3ccccc3OC)C2=O)c1	none
COC(=O)CN1C(=S)N(c2ccc(F)cc2)C(=O)C1CC(=O)Nc1ccc(F)cc1 (stereo not drawn)	none
Cc1ccc(Cl)cc1NC(=O)c1cnn2c1NC(c1ccco1)CC2C(F)(F)F (stereo not drawn)	BAZ2B inh inconclusive (no result: PI5P4K alpha inh)
O=C(Cc1ccc2c(c1)OCCO2)c1c(O)cc(O)cc1O	JMJD2A Tudor inconclusive (no result: PI5P4K alpha inh)
O=c1ccccn1Cc1c(F)cccc1Cl	BAZ2B inh inconclusive, PI5P4K alpha inh inconclusive, JMJD2A Tudor inconclusive, HP1b binding inh inconclusive, PLK1 PBD block 3.36µM
O=C(NC(Cc1ccccc1)C(=O)N1CCN(c2ccccc2O)CC1)c1ccccc1 (stereo not drawn)	G9a block 50µM
COC(=O)C(C)NC(=O)C12CC3CC(C1)CC(c1ccc(C)cc1)(C3)C2 (stereo not drawn)	none
Nn1cnnc1N/N=C\c1ccc(-c2ccccc2[N+](=O)[O-])o1	BAZ2B inh inconclusive, JMJD2A Tudor inconclusive, G9a block 35µM

Assay outcomes from PubChem.
